Experimental data from ChEMBL document CHEMBL1961873, “Compounds: GSK PKIS; Assays: Nanosyn kinase panel” (2012).

Columns and labels:
[1] = target: Dual specificity protein kinase CLK3 (Homo sapiens) (UniProt P49761); conditions: at 1 µM;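 also: each value is the mean inhibition of CLK3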
[2] = target: Dual specificity tyrosine-phosphorylation-regulated kinase 1A (Homo sapiens) (UniProt Q13627); conditions: at 0.1 µM
[3] = target: Dual specificity tyrosine-phosphorylation-regulated kinase 1A (Homo sapiens) (UniProt Q13627); conditions: at 1 µM
[4] = target: Dual specificity tyrosine-phosphorylation-regulated kinase 1B (Homo sapiens) (UniProt Q9Y463); conditions: at 0.1 µM
Chain of Dual specificity tyrosine-phosphorylation-regulated kinase 1B (Homo sapiens) (Q9Y463 whole entry, looked up): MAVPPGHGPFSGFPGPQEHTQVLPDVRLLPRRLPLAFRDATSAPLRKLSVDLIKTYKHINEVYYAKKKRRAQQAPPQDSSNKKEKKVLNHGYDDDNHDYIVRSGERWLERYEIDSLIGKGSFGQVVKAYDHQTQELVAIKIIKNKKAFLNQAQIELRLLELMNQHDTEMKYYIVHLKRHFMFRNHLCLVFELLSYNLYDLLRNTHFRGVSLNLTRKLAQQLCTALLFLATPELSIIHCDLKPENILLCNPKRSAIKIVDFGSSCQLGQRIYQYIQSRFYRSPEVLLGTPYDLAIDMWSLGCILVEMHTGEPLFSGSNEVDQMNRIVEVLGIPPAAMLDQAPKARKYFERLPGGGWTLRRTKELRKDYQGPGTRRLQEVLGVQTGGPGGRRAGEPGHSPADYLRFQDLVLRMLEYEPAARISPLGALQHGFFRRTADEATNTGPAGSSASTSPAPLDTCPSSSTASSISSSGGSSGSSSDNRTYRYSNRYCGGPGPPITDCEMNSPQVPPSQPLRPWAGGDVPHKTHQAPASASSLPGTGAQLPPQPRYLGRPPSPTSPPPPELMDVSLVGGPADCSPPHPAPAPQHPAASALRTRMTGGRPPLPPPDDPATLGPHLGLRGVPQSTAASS

[5] = target: Dual specificity tyrosine-phosphorylation-regulated kinase 1B (Homo sapiens) (UniProt Q9Y463); conditions: at 1 µM
[6] = target: T1, Dual specificity tyrosine-phosphorylation-regulated kinase 2 (Homo sapiens) (UniProt Q92630); conditions: at 0.1 µM
T1 sequence (whole entry): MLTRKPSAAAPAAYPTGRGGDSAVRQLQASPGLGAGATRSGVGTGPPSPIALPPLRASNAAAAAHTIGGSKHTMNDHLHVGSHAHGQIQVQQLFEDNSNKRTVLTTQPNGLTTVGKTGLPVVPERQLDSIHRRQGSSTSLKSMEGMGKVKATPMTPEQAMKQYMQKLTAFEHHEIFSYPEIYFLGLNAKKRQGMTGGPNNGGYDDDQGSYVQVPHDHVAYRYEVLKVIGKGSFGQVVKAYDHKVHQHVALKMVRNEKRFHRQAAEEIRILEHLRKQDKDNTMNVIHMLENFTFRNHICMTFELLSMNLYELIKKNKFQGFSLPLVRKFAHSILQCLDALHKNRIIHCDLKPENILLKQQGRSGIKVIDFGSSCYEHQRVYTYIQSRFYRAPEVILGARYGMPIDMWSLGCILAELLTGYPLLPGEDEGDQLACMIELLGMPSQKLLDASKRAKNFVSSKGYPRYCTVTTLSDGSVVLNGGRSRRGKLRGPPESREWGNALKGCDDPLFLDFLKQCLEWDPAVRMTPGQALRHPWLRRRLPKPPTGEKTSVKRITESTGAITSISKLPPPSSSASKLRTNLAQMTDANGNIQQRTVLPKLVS

[7] = target: T1, Dual specificity tyrosine-phosphorylation-regulated kinase 2 (Homo sapiens); conditions: at 1 µM
[8] = target: Glycogen synthase kinase-3 alpha (Homo sapiens) (UniProt P49840); conditions: at 0.1 µM
Chain of Glycogen synthase kinase-3 alpha (Homo sapiens) (P49840 2-483 limits assumed): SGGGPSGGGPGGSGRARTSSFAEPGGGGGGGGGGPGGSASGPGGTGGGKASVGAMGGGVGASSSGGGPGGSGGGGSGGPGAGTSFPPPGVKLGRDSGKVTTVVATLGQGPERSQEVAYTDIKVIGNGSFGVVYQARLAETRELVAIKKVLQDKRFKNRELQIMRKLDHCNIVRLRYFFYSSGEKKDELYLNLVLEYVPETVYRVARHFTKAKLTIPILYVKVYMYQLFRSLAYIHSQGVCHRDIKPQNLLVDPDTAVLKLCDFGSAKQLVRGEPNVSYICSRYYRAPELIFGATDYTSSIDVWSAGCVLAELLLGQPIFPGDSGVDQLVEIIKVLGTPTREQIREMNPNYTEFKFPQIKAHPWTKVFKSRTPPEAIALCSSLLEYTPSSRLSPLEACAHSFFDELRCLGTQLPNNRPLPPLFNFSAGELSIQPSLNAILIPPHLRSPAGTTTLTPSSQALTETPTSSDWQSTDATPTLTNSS

[9] = target: Glycogen synthase kinase-3 alpha (Homo sapiens) (UniProt P49840); conditions: at 1 µM
[10] = target: Glycogen synthase kinase-3 beta (Homo sapiens) (UniProt P49841); conditions: at 0.1 µM
Chain of Glycogen synthase kinase-3 beta (Homo sapiens) (P49841 whole entry, looked up): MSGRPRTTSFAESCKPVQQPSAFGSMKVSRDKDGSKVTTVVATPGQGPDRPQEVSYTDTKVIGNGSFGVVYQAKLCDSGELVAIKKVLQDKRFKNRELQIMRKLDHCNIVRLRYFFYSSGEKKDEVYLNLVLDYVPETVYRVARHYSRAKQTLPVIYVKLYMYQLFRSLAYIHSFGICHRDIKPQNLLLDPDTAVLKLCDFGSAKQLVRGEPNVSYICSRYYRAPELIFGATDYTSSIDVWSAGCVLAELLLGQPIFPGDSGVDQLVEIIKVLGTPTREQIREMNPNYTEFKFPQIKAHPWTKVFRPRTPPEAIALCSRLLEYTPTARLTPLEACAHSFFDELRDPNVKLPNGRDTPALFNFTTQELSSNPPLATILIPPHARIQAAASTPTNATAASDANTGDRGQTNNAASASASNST

[11] = target: Glycogen synthase kinase-3 beta (Homo sapiens) (UniProt P49841); conditions: at 1 µM
[12] = target: Homeodomain-interacting protein kinase 1 (Homo sapiens) (UniProt Q86Z02); conditions: at 0.1 µM
Chain of Homeodomain-interacting protein kinase 1 (Homo sapiens) (Q86Z02 whole entry, looked up): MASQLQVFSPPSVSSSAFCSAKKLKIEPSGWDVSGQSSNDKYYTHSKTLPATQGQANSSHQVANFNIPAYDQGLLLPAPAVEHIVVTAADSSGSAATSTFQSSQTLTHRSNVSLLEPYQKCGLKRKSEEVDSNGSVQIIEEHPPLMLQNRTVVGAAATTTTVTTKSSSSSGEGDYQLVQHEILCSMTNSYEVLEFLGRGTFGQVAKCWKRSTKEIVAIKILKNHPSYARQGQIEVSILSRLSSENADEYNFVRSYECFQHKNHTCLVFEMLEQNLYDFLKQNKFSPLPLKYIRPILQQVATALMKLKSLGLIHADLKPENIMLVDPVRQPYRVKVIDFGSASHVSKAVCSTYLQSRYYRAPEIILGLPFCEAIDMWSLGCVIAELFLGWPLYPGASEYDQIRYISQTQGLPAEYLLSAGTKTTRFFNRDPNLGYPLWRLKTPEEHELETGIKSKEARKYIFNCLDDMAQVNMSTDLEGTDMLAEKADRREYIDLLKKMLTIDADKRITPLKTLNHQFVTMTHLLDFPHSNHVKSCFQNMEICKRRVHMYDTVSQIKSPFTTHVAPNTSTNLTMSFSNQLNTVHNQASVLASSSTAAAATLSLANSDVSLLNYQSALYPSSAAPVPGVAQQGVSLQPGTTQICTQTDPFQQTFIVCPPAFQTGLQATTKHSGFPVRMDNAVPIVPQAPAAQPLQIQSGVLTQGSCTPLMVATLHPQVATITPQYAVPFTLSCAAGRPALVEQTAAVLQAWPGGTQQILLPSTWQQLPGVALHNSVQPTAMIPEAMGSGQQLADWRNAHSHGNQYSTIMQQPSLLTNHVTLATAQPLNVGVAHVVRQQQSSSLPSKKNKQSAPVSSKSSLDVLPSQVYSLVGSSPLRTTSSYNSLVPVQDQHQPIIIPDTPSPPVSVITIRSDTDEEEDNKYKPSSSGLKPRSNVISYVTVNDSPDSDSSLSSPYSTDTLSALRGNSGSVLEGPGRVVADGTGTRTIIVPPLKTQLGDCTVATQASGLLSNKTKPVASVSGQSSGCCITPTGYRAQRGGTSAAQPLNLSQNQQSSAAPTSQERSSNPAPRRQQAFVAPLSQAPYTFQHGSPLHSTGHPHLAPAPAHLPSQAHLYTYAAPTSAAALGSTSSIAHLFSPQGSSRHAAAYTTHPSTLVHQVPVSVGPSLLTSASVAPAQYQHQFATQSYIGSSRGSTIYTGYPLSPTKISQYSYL

[13] = target: Homeodomain-interacting protein kinase 1 (Homo sapiens) (UniProt Q86Z02); conditions: at 1 µM
[14] = target: T2, Homeodomain-interacting protein kinase 4 (Homo sapiens) (UniProt Q8NE63); conditions: at 0.1 µM
T2 sequence (whole entry): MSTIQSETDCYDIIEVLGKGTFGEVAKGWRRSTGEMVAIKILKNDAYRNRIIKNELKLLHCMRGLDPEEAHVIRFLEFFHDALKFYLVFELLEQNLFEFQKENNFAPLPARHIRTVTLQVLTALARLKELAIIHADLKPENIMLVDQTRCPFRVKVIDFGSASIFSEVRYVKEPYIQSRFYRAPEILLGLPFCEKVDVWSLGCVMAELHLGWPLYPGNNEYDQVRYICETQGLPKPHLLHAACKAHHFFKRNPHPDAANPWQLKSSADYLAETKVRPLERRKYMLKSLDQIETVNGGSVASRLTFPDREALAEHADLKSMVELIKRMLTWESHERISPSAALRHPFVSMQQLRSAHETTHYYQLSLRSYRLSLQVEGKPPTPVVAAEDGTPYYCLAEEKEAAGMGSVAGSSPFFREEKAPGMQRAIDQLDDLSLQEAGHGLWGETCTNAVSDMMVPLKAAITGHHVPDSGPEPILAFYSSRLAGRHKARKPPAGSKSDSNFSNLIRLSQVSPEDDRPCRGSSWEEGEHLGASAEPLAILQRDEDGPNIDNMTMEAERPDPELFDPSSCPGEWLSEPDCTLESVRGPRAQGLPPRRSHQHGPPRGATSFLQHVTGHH

[15] = target: T2, Homeodomain-interacting protein kinase 4 (Homo sapiens); conditions: at 1 µM
[16] = target: Mitogen-activated protein kinase 9 (Homo sapiens) (UniProt P45984); conditions: at 0.1 µM
Chain of Mitogen-activated protein kinase 9 (Homo sapiens) (P45984 whole entry, looked up): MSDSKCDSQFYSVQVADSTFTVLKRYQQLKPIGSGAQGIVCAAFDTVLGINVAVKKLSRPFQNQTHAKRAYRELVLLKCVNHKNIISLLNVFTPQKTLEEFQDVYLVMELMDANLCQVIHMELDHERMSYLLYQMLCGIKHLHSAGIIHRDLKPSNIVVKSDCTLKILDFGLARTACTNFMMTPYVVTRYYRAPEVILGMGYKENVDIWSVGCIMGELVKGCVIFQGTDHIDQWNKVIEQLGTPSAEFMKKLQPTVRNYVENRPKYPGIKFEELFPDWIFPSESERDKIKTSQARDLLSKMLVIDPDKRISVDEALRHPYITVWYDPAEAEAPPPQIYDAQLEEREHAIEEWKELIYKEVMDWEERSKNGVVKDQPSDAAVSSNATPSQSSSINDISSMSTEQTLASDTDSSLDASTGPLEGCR

[17] = target: Mitogen-activated protein kinase 9 (Homo sapiens) (UniProt P45984); conditions: at 1 µM
[18] = target: Mitogen-activated protein kinase 1 (Homo sapiens) (UniProt P28482); conditions: at 0.1 µM
Chain of Mitogen-activated protein kinase 1 (Homo sapiens) (P28482 whole entry): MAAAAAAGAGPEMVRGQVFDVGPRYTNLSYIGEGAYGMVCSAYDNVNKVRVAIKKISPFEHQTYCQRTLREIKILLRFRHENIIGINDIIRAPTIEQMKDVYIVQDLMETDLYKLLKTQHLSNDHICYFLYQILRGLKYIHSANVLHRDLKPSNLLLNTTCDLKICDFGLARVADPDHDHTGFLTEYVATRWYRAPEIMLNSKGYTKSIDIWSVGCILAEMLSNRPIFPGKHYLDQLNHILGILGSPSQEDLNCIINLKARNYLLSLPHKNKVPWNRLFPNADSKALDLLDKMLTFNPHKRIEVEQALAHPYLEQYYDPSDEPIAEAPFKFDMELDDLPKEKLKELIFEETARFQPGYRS

[19] = target: Mitogen-activated protein kinase 1 (Homo sapiens) (UniProt P28482); conditions: at 1 µM
[20] = target: Mitogen-activated protein kinase 3 (Homo sapiens) (UniProt P27361); conditions: at 0.1 µM;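 also: each value is a mean inhibition figure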
Chain of Mitogen-activated protein kinase 3 (Homo sapiens) (P27361 whole entry): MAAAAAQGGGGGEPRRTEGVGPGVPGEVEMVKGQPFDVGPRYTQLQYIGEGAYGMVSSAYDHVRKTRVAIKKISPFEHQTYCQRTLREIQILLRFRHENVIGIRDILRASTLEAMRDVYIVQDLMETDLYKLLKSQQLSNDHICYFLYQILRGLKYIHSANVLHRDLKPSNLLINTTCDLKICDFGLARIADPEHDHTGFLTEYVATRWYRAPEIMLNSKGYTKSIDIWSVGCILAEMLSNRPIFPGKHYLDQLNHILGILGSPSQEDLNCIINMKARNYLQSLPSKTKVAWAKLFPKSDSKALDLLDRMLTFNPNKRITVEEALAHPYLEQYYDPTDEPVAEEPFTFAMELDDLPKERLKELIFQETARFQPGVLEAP

Chain of Dual specificity protein kinase CLK3 (Homo sapiens) (P49761 whole entry, looked up): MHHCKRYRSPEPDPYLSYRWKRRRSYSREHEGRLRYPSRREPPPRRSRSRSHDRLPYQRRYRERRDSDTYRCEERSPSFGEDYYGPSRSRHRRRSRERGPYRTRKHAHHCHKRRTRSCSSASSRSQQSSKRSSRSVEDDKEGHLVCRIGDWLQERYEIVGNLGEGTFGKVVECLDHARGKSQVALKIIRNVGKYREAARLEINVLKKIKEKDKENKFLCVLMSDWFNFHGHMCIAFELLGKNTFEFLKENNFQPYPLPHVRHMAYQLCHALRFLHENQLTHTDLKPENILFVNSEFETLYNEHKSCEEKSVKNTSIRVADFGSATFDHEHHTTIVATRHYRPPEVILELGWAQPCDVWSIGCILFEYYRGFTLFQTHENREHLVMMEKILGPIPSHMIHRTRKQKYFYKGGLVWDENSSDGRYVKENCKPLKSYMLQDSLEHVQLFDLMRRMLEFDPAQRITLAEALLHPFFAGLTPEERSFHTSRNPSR

| Compound | inhibition [1] [%] | inhibition [2] [%] | inhibition [3] [%] | inhibition [4] [%] | inhibition [5] [%] | inhibition [6] [%] | inhibition [7] [%] | inhibition [8] [%] | inhibition [9] [%] | inhibition [10] [%] | inhibition [11] [%] | inhibition [12] [%] | inhibition [13] [%] | inhibition [14] [%] | inhibition [15] [%] | inhibition [16] [%] | inhibition [17] [%] | inhibition [18] [%] | inhibition [19] [%] | inhibition [20] [%] |
| --- | --- | --- | --- | --- | --- | --- | --- | --- | --- | --- | --- | --- | --- | --- | --- | --- | --- | --- | --- | --- |
| CN1CCC(n2cnc(-c3ccc(F)cc3)c2-c2ccnc(Nc3ccccc3)n2)CC1 | 0.59 | 1.28 | 2.82 | 0.22 | 0.48 | 1.36 | 3.27 | 3.08 | 12.7 | 4.95 | 34.3 | 2.6 | 0.41 | 0.08 | 7.29 | 28 | 74.7 | 2.4 | 5.02 | 3.96 |
| Cc1cccc2c1NC(=O)/C2=N\Nc1ccc(S(N)(=O)=O)cc1 | 3.84 | 1.06 | 5.61 | 0.89 | 1.16 | 2.62 | 3.24 | 3.97 | 8.42 | 3.71 | 7.38 | 1.24 | 4.95 | 2.16 | 1.3 | 1.94 | 4.49 | 2.25 | 0.43 | 2.41 |
| CS(=O)(=O)CCNCc1coc(-c2ccc3ncnc(Nc4ccc(OCc5ccccc5)cc4)c3c2)c1 | 0.66 | 1.48 | 2.33 | -0.25 | 1.83 | 3.02 | 4.76 | 2.99 | 4.78 | 2.21 | 6.33 | -1.59 | 2.97 | 0.96 | 8.92 | 1.82 | 2.72 | 2.46 | 3.11 | 3.44 |
| CCOc1ccc2c(-c3ccnc(Nc4cccc(C(F)(F)F)c4)n3)cnn2n1 | 6.13 | -0.46 | 6.48 | 1.37 | 21 | 1.79 | 0.78 | 12.1 | 46.1 | 5.68 | 33.6 | 21.8 | 70 | 10.3 | 46.2 | 1.84 | 1.35 | 3.23 | 3.31 | 2.89 |
| CC(C)(CO)CNC(=O)c1ccc2c(c1)/C(=N/Nc1ccc(S(N)(=O)=O)cc1)C(=O)N2 | 9.15 | -0.06 | 7.83 | -0.36 | 1 | 0.82 | 9.64 | 23.2 | 65.2 | 22.4 | 66.8 | -4.78 | 13.1 | -0.55 | 4.55 | -0.59 | 8.39 | 8.62 | 42.1 | 1.78 |
| FC(F)(F)c1cccc(-c2nn3ncccc3c2-c2ccnc(Nc3ccc4c(c3)OCCO4)n2)c1 | 0.79 | 1.23 | 2.77 | 0.78 | 0.83 | 2.54 | 3.26 | 5.83 | 22.4 | 5.36 | 33.3 | -2.65 | 3.4 | -0.63 | 3.75 | 4.15 | 20.4 | 1.58 | 4.01 | 1.85 |
| CN(C)CCOc1ccc(-c2nc(-c3ccncc3)c(-c3ccc4c(c3)CC/C4=N\O)[nH]2)cc1 | 3.66 | 4.17 | 8.33 | 2.86 | 5.07 | 2.04 | 4.1 | 5.08 | 9.93 | 4.7 | 9.68 | 6 | 17.8 | 3.76 | 8.61 | -0.13 | 6.51 | 3.96 | 2.88 | 1.97 |
| NS(=O)(=O)c1ccc(Nc2ncc(-c3ccccc3)o2)cc1 | 6.65 | 6.93 | 16 | 5.92 | 12.5 | 2.13 | 8.68 | 12.9 | 43.4 | 11.4 | 35.4 | 9.46 | 28.8 | 6.48 | 24.3 | 1.48 | 7.69 | 2.91 | 3.4 | 2.41 |
| CNC(=O)c1cccc(C#Cc2cncnc2Nc2ccc(OCc3cccc(F)c3)c(Cl)c2)c1 | -0.52 | -0.33 | 1.36 | 0.13 | 1 | 0.97 | 1.82 | 1.09 | 3.8 | 0.4 | 6.56 | 1.69 | 4.07 | 1.01 | 4.65 | -2.46 | 1.25 | 1.53 | 0.6 | 2.46 |
| COc1cc(/C=N/Nc2ncnc3[nH]ncc23)ccc1O | 13.2 | 12.5 | 45.1 | 6.29 | 31.6 | 7.46 | 44.8 | 9.63 | 41.7 | 7 | 24.5 | 9.37 | 39.4 | 5.91 | 23 | 1.89 | 5.5 | 3.68 | 4.72 | 2.18 |
| CCn1c(-c2nonc2N)nc2c(C#CC(C)(C)O)nc(OC[C@H](N)c3ccccc3)cc21 | 0.92 | 1.72 | 2.24 | 0.98 | 2.57 | 3.62 | 4.79 | 36.8 | 73.6 | 30 | 71.2 | -1.18 | 12.3 | 3.08 | 6.13 | 7.43 | 9.81 | 2.37 | 5.04 | 3.72 |
| COc1ccc(-c2cc(-c3c[nH]nc3-c3ccccn3)ccn2)cc1 | 1.7 | 2.83 | 6.71 | -0.15 | 2.54 | 4.14 | 3.1 | 3.67 | 5.27 | 3.56 | 6.22 | 4.42 | 4.88 | 2.68 | -2.34 | 4.47 | 9.74 | 4.07 | 5.26 | 3.56 |
